Bioassay records: PubChem BioAssay, The Scripps Research Institute Molecular Screening Center
ADAM17 inh: inhibits human ADAM17 | 370,000 compounds, 0.83% hits | AID 720648 | inhibition, % at 6.95 µM | P78536 | recombinant ADAM17, EDANS/DABCYL FRET peptide cleavage;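 active = inhibition above the mean of compounds lying between control limits plus 3 SD, set per campaign, cut at about 8.5% in these data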;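 also: 0% = DMSO-only wells as the low control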
PLC-beta3 inh: inhibitors of human phospholipase C beta3; inhibition, % at 12.2 µM; 370,000 compounds, 0.18% hits; Purified PLC-beta3, fluorogenic substrate, fluorescence; in the data active = inhibition above about 11%;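 also: 0% = median of compound wells on plate and 100% = full blocker control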
PLC-gamma1 inh: inhibitors of human phospholipase C gamma1; P19174; purified PLC-gamma1, fluorogenic substrate, fluorescence; inhibition, % at 12.2 µM; 370,000 compounds, 0.84% hits; in the data active = inhibition above about 9.5%
KLK7 zymogen act: activates the human kallikrein-7 zymogen. 370,000 compounds, 0.9% hits. activation, % at 7 µM. purified proKLK7, EDANS-DABCYL substrate fluorescence; 100% is mature enzyme control, 0% vehicle;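 active = activation above the mean of all tested compounds plus 3 SD, computed per campaign excluding outliers beyond control limits, cut at about 13% in these data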
ADAM10 inh: inhibits human ADAM10. recombinant ADAM10, EDANS/DABCYL FRET peptide cleavage, 3 h. inhibition, % at 7 µM. 370,000 compounds, 0.62% hits. AID 720582;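 active = inhibition above a per-campaign cutoff equal to the mean of compounds falling between control-based bounds plus 3 SD, cut at about 20% in these data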;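 also: 0% = DMSO wells while the 100% control is not disclosed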
Target sequence (O14672 214-748 limits assumed): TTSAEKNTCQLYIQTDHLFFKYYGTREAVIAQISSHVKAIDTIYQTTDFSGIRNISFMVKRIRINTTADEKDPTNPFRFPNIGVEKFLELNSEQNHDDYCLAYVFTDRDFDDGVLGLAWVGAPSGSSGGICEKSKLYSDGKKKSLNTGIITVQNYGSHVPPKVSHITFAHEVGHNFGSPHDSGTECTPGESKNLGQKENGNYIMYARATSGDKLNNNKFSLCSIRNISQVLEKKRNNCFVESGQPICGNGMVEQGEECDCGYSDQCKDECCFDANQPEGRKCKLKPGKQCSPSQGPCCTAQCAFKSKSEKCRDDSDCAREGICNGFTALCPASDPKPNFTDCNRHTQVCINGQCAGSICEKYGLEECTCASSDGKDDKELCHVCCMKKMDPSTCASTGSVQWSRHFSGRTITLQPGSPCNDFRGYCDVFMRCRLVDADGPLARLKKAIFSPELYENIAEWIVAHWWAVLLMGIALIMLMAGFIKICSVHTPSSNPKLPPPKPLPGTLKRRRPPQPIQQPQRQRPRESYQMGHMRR
KLK7 act conf: proKLK7 activation, confirmation; AID 686949; shares compounds with KLK7 zymogen act; purified proKLK7, EDANS-DABCYL substrate fluorescence; scaled: vehicle 0, mature enzyme 100; 3,200 compounds, 68% hits; activation, % at 7 µM;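 active = activation, as change over the incubation, above the mean of all tested compounds plus 3 SD, cut at about 13% in these data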
EDANS interfere: optically interferes with EDANS-DABCYL signal, flagging KLK7 hits; 3,200 compounds, 80% hits; AID 686952; shares compounds with KLK7 zymogen act; activation, % at 7 µM; EDANS-DABCYL substrate fluorescence interference, no enzyme, 4 h; solvent 0%, active enzyme control 100%;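 active = activation above the all-compound mean plus 3 SD, ignoring values outside control-based bounds, cut at about 4.8% in these data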;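 also: value is the 4 h activation minus the activation read at time zero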
EDANS interf: optically interferes with EDANS-DABCYL fluorescence, kallikrein-7 activator counter-screen. shares compounds with KLK7 zymogen act. EDANS-DABCYL peptide fluorescence interference, no enzyme. EC50, µM. 250 compounds, 20% hits. AID 720493;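 active = compounds that raise the fluorescence signal in this interference counterscreen, with EC50 at or below 10 µM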;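 also: intact quenched peptide substrate alone read at 355 nm excitation and 520 nm emission; signal is fluorescence gain from T0 to T4 after four hours at room temperature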
* hit, by the source's call; i = inactive; . = no result shown. This is a sample that favours compounds with a hit; in the whole collection about 2.9% have one here.

SMILES | ADAM17 inh | PLC-beta3 inh | PLC-gamma1 inh | KLK7 zymogen act | ADAM10 inh | KLK7 act conf | EDANS interfere | others
Cc1ccc2c(c1)C(c1ccccc1)N(C(=O)c1ccccc1)CC(=O)N2 (stereo not given) | -2 | -11 | -3 | 0 | 2 | . | .
COc1cc2c(cc1OC)C(C)N(CC(=O)Nc1ccc(S(=O)(=O)N3CCCC3)cc1)CC2 (stereo not given) | -28 | -168 | -105 | 6 | -96 | . | .
Cc1ccc2nc(-c3ccc4c(c3)OCCO4)cn2c1 | -150 | -120 | -81 | 5 | i | . | .
N#CC(C#N)=C1C=C2C=C(N3CCOCC3)CCC2CC1 (stereo not given) | -5 | -10 | -2 | 5 | -22 | . | .
CC1(c2ccncc2)Nc2ccccc2-c2nc3ccccc3n21 (stereo not given) | i | i | i | 57* | i | -3 | -2
CC(=O)Oc1ccc2cc(-c3cccnc3)c(=O)oc2c1 | i | i | i | 266* | i | 72* | 72*
O=C(COC(=O)c1c2ccccc2cc2ccccc12)Nc1ncc(C(F)(F)F)cc1Cl | -14 | -135 | -108 | 0 | -48 | . | .
Cc1ccc(Nc2cc(=O)[nH]c(=O)[nH]2)cc1Cl | 1 | 5 | 1 | 0 | 1 | . | .
CCc1cc(=O)oc2c3c(cc(OCC(=O)NCc4ccncc4)c12)OC(C)(C)CC3 | i | i | i | 6 | i | . | .
CC(=O)c1cc(C)ccc1OC(=O)c1cccc2nc(C)oc12 | -24 | -28 | -22 | 13* | -74 | 2 | 1
CCCn1c(NCc2cccc(OC)c2OC)nc2ccccc21 | -1 | -1 | 0 | 0 | -1 | . | .
Cn1c(=O)c2nc(NCc3ccccc3)cnc2n(C)c1=O | -136 | i | -421 | 15* | -470 | 30* | 40*
CCCCNC(=S)NNC(=O)c1csc(C)c1CC | 1 | 2 | 3 | 1 | 1 | . | .
COCCN1C[C@@H](CO)O[C@@H](n2cnc3c(NCCN(C)C)ncnc32)C1 | -1 | 3 | 2 | 0 | 3 | . | .
CNc1cncc(-c2cccc(NS(C)(=O)=O)c2)n1 | i | i | i | 130* | i | 45* | 57*
CCN(CC)C(=O)[C@H]1C[C@H](CC(=O)NCCN2CCOCC2)C(=O)N2CCc3c([nH]c4cc(-c5ccco5)ccc34)[C@]12C | -190 | i | i | 120* | i | 148* | 194*
COc1ccc2oc(=O)c(/C(N)=N/NC(=O)c3ccncc3)cc2c1 | -33 | -118 | -80 | 15* | -73 | 121* | 135*
COc1ccccc1-c1nnc(NC(=O)CSc2nncn2C)s1 | -4 | 2 | -2 | 0 | -1 | . | .
CC1=C(C#N)C(c2cccnc2)C2=C(CC(c3ccc(Cl)cc3)CC2=O)N1 (stereo not given) | -496 | i | i | 13* | i | 2 | 9.2*
O=C(O)/C(=C\c1ccc(Br)cc1)c1ccc(S(=O)(=O)N2CCCCC2)s1 | -4 | -9 | -5 | 0 | -13 | . | .
CC(NC(=O)Cn1nc(-c2ccccc2)c2ccccc2c1=O)c1ccccc1 (stereo not given) | -1 | 4 | 1 | 0 | -2 | . | .
CNC(=O)OCc1cocc1COC(=O)NC | 1 | 6 | 5 | 42* | 1 | 0 | 0
COc1ccccc1N(O)C1CC(=O)N(c2ccc(F)cc2)C1=O (stereo not given) | 1 | -6 | -6 | 6 | 12 | . | .
COc1ccc2nc3cc(Cl)ccc3c(Nc3cc(C(C)C)c(O)cc3C)c2c1 | -45 | -106 | -66 | 20* | -83 | 0 | 2
CCC(=O)Nc1cccc(C2=NOC3(C2)C[C@@H](C(N)=O)N(C(=O)COc2ccc(Cl)cc2)C3)c1 (stereo not given in full) | -1 | 2 | 1 | 0 | -2 | . | .
SMILES | ADAM17 inh | PLC-beta3 inh | PLC-gamma1 inh | KLK7 zymogen act | ADAM10 inh | KLK7 act conf | EDANS interfere | others
Cc1oc2c(CN3CCCC3)c(O)ccc2c(=O)c1-c1ccc(Cl)cc1 | -410 | i | i | 27* | i | 40* | 50*
CCOC(=O)C1=C2c3cc(OC)c(OC)cc3CC(C)(C)N2C(=O)C1=O | -44 | -121 | -112 | 24* | -149 | 5 | 5.9*
Cc1cc(Nc2cccc(F)c2)nc(-c2ccccc2O)n1 | 2 | -278 | -253 | 197* | 13 | 13* | -69 | EDANS interf=>70
Cc1oc2cc3oc(=O)c(CCC(=O)NCCCC(=O)O)c(C)c3cc2c1C | -114 | -486 | -383 | 14* | -371 | 24* | 22*
Cc1c2c(n3c(nc4ccccc43)c1C#N)N(CCN(C)C)CC2 | -482 | i | i | 114* | i | -7 | -3
CCc1cc(=O)oc2c3c(cc(OCC(=O)NCCCOC)c12)OC(C)(C)CC3 | i | i | i | 19* | i | 30* | 29*
O=C(COC(=O)c1ccccc1)Nc1ccc2[nH]c(=O)[nH]c2c1 | -10 | -7 | -3 | -1 | -9 | . | .
CCCCC1C2C(=O)N(c3ccccc3)C(=O)C2ON1c1ccccc1 (stereo not given) | -1 | -7 | 1 | 1 | 1 | . | .
COc1ccccc1NC(=O)CSc1nc2c(sc3ccccc32)c(=O)n1CCN(C)C | -226 | -53 | -30 | 16* | i | 1 | -2
CN(C(=O)NC(=O)C1=C(N2CCOCC2)/C(=C/c2ccccc2)CC1)S(C)(=O)=O | -100 | -184 | -115 | 146* | -296 | 342* | 332*
O=C1N/C(=C/c2ccc(N3CCOCC3)o2)C(=O)N1c1ccccc1 | -7 | -11 | -8 | 20* | -27 | 10 | 10*
CCc1nnc(NC(=O)C2CCN(c3nccc(C)n3)CC2)s1 | -10 | -12 | -7 | 0 | -30 | . | .
CCCNC(=O)c1cc(C2CCCCN2S(=O)(=O)c2ccc(OC)cc2)on1 (stereo not given) | -3 | 5 | 4 | 0 | -4 | . | .
CCN(C(=O)c1ccco1)c1nc(CC(=O)Nc2ccc(Cl)cc2)cs1 | 2 | -2 | -2 | 0 | 2 | . | .
CC(=O)OCCn1c2nc(=O)[nH]c(=O)c-2nc2cc(C)c(C)cc21 | -13 | i | i | 31* | -40 | 62* | 71*
CC(C#N)(NC(=O)COC(=O)c1ccccc1NCCO)C1CC1 (stereo not given) | i | i | i | 19* | i | 25* | 34*
CC(=O)c1ccc(N2CCN(C(=O)c3ccc4c(=O)[nH]c5c(C(=O)NC6CCCC6)sc(=S)n5c4c3)CC2)cc1 | 0 | -12 | -5 | 0 | -2 | . | .
N#Cc1cccc(NC(=O)CNc2cc(S(=O)(=O)N3CCOCC3)ccc2N2CCCC2)c1 | -2 | -13 | -8 | 0 | -14 | . | .
O=C1NC(=O)/C(=C/c2ccc(-c3cc(C(=O)O)ccc3Cl)o2)S1 | -4 | -108 | -95 | 0 | -16 | . | .
